According to the supplement of paper PMC8371130:
Structures can show the parent of a compound that is named as a salt.

System: HL-1
Assay: relative cell viability (CellTiter-Glo) vs DMSO control (% of DMSO control); higher = more viable cells
Outline: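 In 384-well plates, 1000 HL-1 mouse atrial cardiomyocytes per well were plated with compounds at 40, 200, 1000 or 5000 nM in 0.01% DMSO. Hypoxia at 1% O2 for 48 h began one day later and was followed by 24 h of reoxygenation, with parallel plates held in normoxia. CellTiter-Glo luminescence gave cell viability relative to vehicle-treated control cells.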

[1] = oxygen condition: hypoxia 48 h (1% O2) + reoxygenation 24 h, 40 nM
[2] = oxygen condition: hypoxia 48 h (1% O2) + reoxygenation 24 h, 200 nM
[3] = oxygen condition: hypoxia 48 h (1% O2) + reoxygenation 24 h, 1000 nM
[4] = oxygen condition: hypoxia 48 h (1% O2) + reoxygenation 24 h, 5000 nM
[5] = oxygen condition: normoxia 72 h, 40 nM
[6] = oxygen condition: normoxia 72 h, 200 nM
[7] = oxygen condition: normoxia 72 h, 1000 nM
[8] = oxygen condition: normoxia 72 h, 5000 nM

SMILES	relative cell viability [1]	relative cell viability [2]	relative cell viability [3]	relative cell viability [4]	relative cell viability [5]	relative cell viability [6]	relative cell viability [7]	relative cell viability [8]
O=S(=O)(O)CCS [Mesna]	105	102	116	120	112	109	112	123
Nc1nc2n[nH]nc2c(=O)[nH]1 [Azaguanine-8]	92	105	102	111	103	102	98.7	104
C#C[C@]1(O)CC[C@H]2[C@@H]3CCc4cc(O)ccc4[C@H]3CC[C@@]21C [Ethinyl Estradiol]	104	104	105	107	107	105	108	110
CC(C)NCC(O)COc1ccc(COCCOC(C)C)cc1 (stereo not given) [Bisoprolol]	93.2	103	87.2	101	90.8	101	85.4	108
CC1CCc2c(N3CCC(O)CC3)c(F)cc3c(=O)c(C(=O)O)cn1c23 (stereo not given) [Nadifloxacin]	103	104	102	110	104	103	100	107
CN(CCOc1ccc(CC2SC(=O)NC2=O)cc1)c1ccccn1 (stereo not given) [Rosiglitazone HCl]	107	93.8	101	109	100	93.8	104	107
C=C[C@H]1CN2CC[C@H]1C[C@H]2[C@H](O)c1ccnc2ccc(OC)cc12 [Quinine hydrochloride dihydrate]	103	104	102	104	102	101	103	111
CCCCc1ncc(/C=C(\Cc2cccs2)C(=O)O)n1Cc1ccc(C(=O)O)cc1 [Eprosartan Mesylate]	96.2	101	103	104	107	102	102	105
CS(=O)(=O)CCNCc1ccc(-c2ccc3ncnc(Nc4ccc(OCc5cccc(F)c5)c(Cl)c4)c3c2)o1 [Lapatinib]	101	97.4	99.7	104	93.2	96.8	94	102
NC(=O)c1ncn([C@@H]2O[C@H](CO)[C@@H](O)[C@H]2O)c1O [Mizoribine]	103	109	115	108	111	104	103	110
CCCCCCCCCCC[C@@H](C[C@@H]1OC(=O)[C@H]1CCCCCC)OC(=O)[C@H](CC(C)C)NC=O [Orlistat]	104	115	94.9	107	108	112	102	103
C[C@H](CS)C(=O)N1CCC[C@H]1C(=O)O [Captopril]	108	103	105	109	105	97.2	106	113
NS(=O)(=O)c1cc(C(=O)O)c(NCc2ccco2)cc1Cl [Furosemide]	116	105	108	112	106	101	111	106
OCCOCCN1CCN(C(c2ccccc2)c2ccc(Cl)cc2)CC1 (stereo not given) [Hydroxyzine 2HCl]	104	107	109	114	102	107	105	109
Cc1c(-c2ccccc2)oc2c(C(=O)OCCN3CCCCC3)cccc2c1=O [Flavoxate HCl]	96.7	102	108	108	103	101	106	109
Cc1ncc([N+](=O)[O-])n1CC(O)CCl (stereo not given) [Ornidazole]	106	109	123	115	108	108	103	117
C[C@@H]1CC(=O)NN=C1c1ccc(NN=C(C#N)C#N)cc1 [Levosimendan]	101	103	102	108	95.9	103	105	103
Nc1cccc2c1C(=O)N(C1CCC(=O)NC1=O)C2=O (stereo not given) [Pomalidomide]	100	97.5	103	112	96.9	104	103	113

SMILES	relative cell viability [1]	relative cell viability [2]	relative cell viability [3]	relative cell viability [4]	relative cell viability [5]	relative cell viability [6]	relative cell viability [7]	relative cell viability [8]
O=C1c2cccc3c2[C@H](CCC3)CN1[C@@H]1CN2CCC1CC2 [Palonosetron HCl]	103	109	112	97	101	103	86.6	104
CNC[C@H](O)c1ccc(O)c(O)c1 [Epinephrine bitartrate]	99.2	98.8	97.2	6.86	101	102	98.4	3.42
CCc1ccc(CCOc2ccc(CC3SC(=O)NC3=O)cc2)nc1 (stereo not given) [Pioglitazone]	109	110	114	116	104	107	117	120
N[C@@H](Cc1ccc(O)c(O)c1)C(=O)O [Levodopa]	110	109	107	110	104	101	108	104
C=C1/C(=C\C=C2/CCC[C@]3(C)[C@@H]([C@H](C)/C=C/[C@H](C)C(C)C)CC[C@@H]23)C[C@@H](O)C[C@@H]1O [Doxercalciferol]	89.5	88	93.7	88.7	106	99	103	52.4
CS(=O)(=O)CCNCc1ccc(-c2ccc3ncnc(Nc4ccc(OCc5cccc(F)c5)c(Cl)c4)c3c2)o1 [Lapatinib Ditosylate]	107	116	116	84.4	107	115	122	61.7
Clc1ccc(C(c2ccccc2Cl)C(Cl)Cl)cc1 (stereo not given) [Mitotane]	108	105	107	102	104	110	106	121
CC(C)NCC(O)COc1ccc(CCOCC2CC2)cc1 (stereo not given) [Betaxolol hydrochloride]	107	104	106	79.8	105	106	86.5	69.3
Clc1ccccc1CN1CCc2sccc2C1 [Ticlopidine HCl]	96.8	94.8	97	103	94.9	97.1	95.5	108
CCN(CC)CCNC(C(=O)OCCC(C)C)c1ccccc1 (stereo not given) [Camylofin Chlorhydrate]	108	103	106	109	101	100	103	110
CN(C)C(=N)NC(=N)N [Metformin hydrochloride]	98.4	104	105	109	105	96.6	104	109
Nc1nc(CC(=O)Nc2ccc(CCNC[C@H](O)c3ccccc3)cc2)cs1 [Mirabegron]	112	110	111	112	103	104	113	129
CCOC(=O)[C@H](CCc1ccccc1)N[C@@H](C)C(=O)N1Cc2cc(OC)c(OC)cc2C[C@H]1C(=O)O [Moexipril HCl]	105	102	107	67.2	100	98.2	90.7	64.1
CCCSc1nc(N[C@@H]2C[C@H]2c2ccc(F)c(F)c2)c2nnn([C@@H]3C[C@H](OCCO)[C@@H](O)[C@H]3O)c2n1 [Ticagrelor]	109	115	108	123	108	108	113	111
O=C(NCCO[N+](=O)[O-])c1cccnc1 [Nicorandil]	101	105	108	102	104	98.1	99.2	102
CCCCCCNC(=O)n1cc(F)c(=O)[nH]c1=O [Carmofur]	102	83.8	51.6	18.3	99.2	81.2	44.3	15.1
CCOc1ccc2ccccc2c1C(=O)N[C@@H]1C(=O)N2[C@@H]1SC(C)(C)[C@@H]2C(=O)O [nafcillin sodium monohydrate]	92.6	104	105	109	99.1	101	103	107
